# In ChEMBL document CHEMBL3988442, “University of Dundee, Small-Polar-MMV Screening Library” (2021):
# Hit rate of the full screen: of about 69,000 compounds, about 50 (0.07%) showed an effect of 50% or more. The sample holds strong results, similar compounds and a random draw of the others, so the mix is not that of the screen.
# Target: Lysine--tRNA ligase (Plasmodium falciparum (isolate 3D7)) (UniProt Q8IDJ8)
# Test: Pf-KRS-1 (Lysyl-RNA Synthetase-1, KRS-1, cytosolic KRS) from Plasmodium falciparum. Inhibitor assay, 384 well plate, luminescence read.
# Assay type: functional
# Set-up: scale not given: in the data most compounds retested in dose-response had high values
# Settings: 30 µM
# Chain of Lysine--tRNA ligase (Plasmodium falciparum (isolate 3D7)) (Q8IDJ8 1-583): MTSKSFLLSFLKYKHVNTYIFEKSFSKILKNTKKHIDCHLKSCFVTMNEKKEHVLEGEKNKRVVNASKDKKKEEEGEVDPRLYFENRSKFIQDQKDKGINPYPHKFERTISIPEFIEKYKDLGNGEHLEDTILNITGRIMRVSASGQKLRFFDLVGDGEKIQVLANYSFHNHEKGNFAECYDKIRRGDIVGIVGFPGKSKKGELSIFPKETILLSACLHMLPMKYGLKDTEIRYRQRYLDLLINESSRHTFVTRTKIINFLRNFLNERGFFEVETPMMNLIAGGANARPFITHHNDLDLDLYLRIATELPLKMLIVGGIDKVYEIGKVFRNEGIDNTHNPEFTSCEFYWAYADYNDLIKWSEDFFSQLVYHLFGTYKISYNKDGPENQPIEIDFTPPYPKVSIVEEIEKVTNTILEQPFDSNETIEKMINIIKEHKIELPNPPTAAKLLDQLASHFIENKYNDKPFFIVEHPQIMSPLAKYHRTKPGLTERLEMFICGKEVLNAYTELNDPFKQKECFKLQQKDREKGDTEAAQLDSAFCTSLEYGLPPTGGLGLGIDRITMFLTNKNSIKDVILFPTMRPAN
row,SMILES,Percent Effect
1,COc1ccc(CNC(=O)Nc2ccc(CN3CCOC3=O)cc2)cc1,0.788%
2,CCC(=O)N1CCN(C(=O)c2ccc(COC)o2)[C@H]2CS(=O)(=O)C[C@H]21,1.62%
3,CCCN(C(=O)c1ccccn1)c1nc2c(s1)CCc1c-2cnn1C,50.4%
4,O=C(c1cocn1)N1C[C@H]2CCC[C@@]2(COCc2cccnc2)C1,2.44%
5,COCCN(C(=O)c1ccccn1)c1nc2c(s1)CCc1c-2cnn1C,52.4%
6,CC(C)CN1Cc2nc(N3CCCC3)ncc2C1=O,6.16%
7,Cn1nc2c(cc1=O)CN(Cc1nc(-c3ccco3)no1)CC2,5.02%
8,Nc1nc2c(s1)C(c1c(F)cccc1Cl)CC(=O)N2 (stereo not drawn),41.6%
9,O=C1CO[C@H]2CN(C3CCOCC3)C[C@H]2N1Cc1ccccn1,2.85%
10,Cc1cc(Br)c(O)c(-c2nc(N3CCOCC3)sc2C)c1,2.13%
11,O=C(NC1CC(F)(F)C1)[C@]12COC[C@H]1CN(Cc1ccsc1)C2,3.2%
12,COc1cccc(-c2n[nH]c3c2CN(C(=O)c2ccncc2)CC3)c1,0.631%
13,Cc1ccsc1C1CC(=O)Nc2c1cnn2C(C)C (stereo not drawn),3.08%
14,COCc1cnc2n1CCN(C(=O)c1ccc3ccccc3n1)C2C (stereo not drawn),10.7%
15,Cc1nnsc1CN1C[C@H]2CC[C@@H]1CN(Cc1ccccc1)C2,2.23%
16,O=c1[nH]c2c(c(=O)n1C1CCCCC1)CCC2NCCc1ccccc1 (stereo not drawn),55.6%
17,CNc1nc2c(s1)C(c1ccccc1Cl)CC(=O)N2 (stereo not drawn),84.5%
18,CC(C)(C)n1ncc2c1NC(=O)CC2c1c(F)cccc1F (stereo not drawn),5.99%
19,COC(=O)c1ccc(CNC(=O)Nc2ccc(=O)n(C)c2)cc1,-0.542%
20,COc1cccc(CN2C[C@H]3CCNCC[C@H]3S2(=O)=O)c1,-2.39%
21,CNc1nc2c(s1)C(c1c(F)cccc1Cl)CC(=O)N2 (stereo not drawn),70%
22,Cc1ncc2c(n1)CN(CC1CCCCO1)CC2 (stereo not drawn),76.2%
23,COc1ccc(OC)c(C2CC(=O)Nc3nc(N4CCOCC4)sc32)c1 (stereo not drawn),84.5%
24,CC(=O)N1CCO[C@@H]2CN(S(=O)(=O)C3CC3)CC[C@@H]2C1,2.76%
25,Cc1cc(=O)n(C)cc1NC(=O)Cc1cccc(F)c1,19.8%
26,N#Cc1cccc(C(=O)Nc2ccc([C@@H](O)[C@H]3COCC(=O)N3)cc2)c1,5.33%

row,SMILES,Percent Effect
1,COCc1nc2cc(NCc3csc(C)n3)ccc2o1,10.7%
2,Cn1ncc2c1NC(=O)CC2c1ccc(Cl)cc1Cl (stereo not drawn),9.51%
3,COc1cccc(-c2n[nH]c3c2CN(C(=O)c2cccc(=O)[nH]2)CC3)c1,55.1%
4,O=C(Nc1ccccc1)[C@H]1C[C@@H]2CN(S(=O)(=O)c3ccccc3)C[C@H]1O2,1.2%
5,CC(NC(=O)C1=NN(C)C(=O)CC1)c1ccc(Cl)cc1 (stereo not drawn),6.56%
6,COc1cccc(C2CC(=O)Nc3nc(N4CCCCC4)sc32)c1OC (stereo not drawn),84.4%
7,COc1ccccc1C1CC(=O)Nc2nc(N3CCCCC3)sc21 (stereo not drawn),84.3%
8,CN(C)C(=O)N1C[C@@H]2CC[C@H](C1)N(Cc1nnc(C3CC3)o1)C2,1.65%
9,Cc1cccc(CO[C@H]2CN(c3nnc(C)s3)[C@@H]3CCCO[C@H]23)n1,3.74%
10,COc1cccc(C2SCC(=O)Nc3n[nH]cc32)c1OC(C)C (stereo not drawn),1.84%
11,COc1cccc(-c2n[nH]c3c2CN(C(=O)c2cc(C)n(C)n2)CC3)c1,-1.18%
12,CCCN1CCN(C(=O)c2cccc3cccnc23)[C@H]2CS(=O)(=O)C[C@H]21,-0.361%
13,CN1C[C@H]2CNC[C@@]2(C(=O)N2CCN(c3ncccc3C#N)CC2)C1,4.21%
14,CCCN(C(=O)c1cnccn1)c1nc2c(s1)CCc1c-2cnn1C,10.8%
15,CCO[C@@H]1CN(S(=O)(=O)c2cn(C)cn2)[C@@H]2CCCO[C@@H]21,3.16%
16,COc1cccc(C2CC(=O)Nc3nc(N4CCOCC4)sc32)c1OC (stereo not drawn),77.8%
17,CNc1nc2c(s1)C(c1cccc(Cl)c1Cl)CC(=O)N2 (stereo not drawn),29.5%
18,COCCn1cc(NC(=O)NC(C)CCc2ccccc2)ccc1=O (stereo not drawn),64.7%
19,CCCN(C(=O)c1cnc(C)cn1)c1nc2c(s1)CCc1c-2cnn1C,40.4%
20,Cc1ccoc1C(=O)N1CC[C@H]2OCC[C@@]2(COCc2ccncc2)C1,6.75%
21,CC(C)Oc1ccccc1C1CC(=O)Nc2c1cnn2C (stereo not drawn),1.57%
22,CC(O)(CNc1ccc(Cl)c(C#N)n1)c1ccccc1 (stereo not drawn),8.49%
23,O=c1c(CN2CCCCC2)coc2ccc(Cl)cc12,62.1%
24,Cn1cc(NC(=O)NCc2ccsc2)ccc1=O,73.2%
25,COCC(=O)N1CC[C@H]2[C@H]1CCN2CC(C)C,7.19%
26,Cc1ccc(S(=O)(=O)N2C[C@@H]3C[C@@H](NC(=O)C(C)(C)C)[C@@H]3C2)cc1,6.48%

row,SMILES,Percent Effect
1,CC(C)n1nc2c(cc1=O)CN(CC1CCCCO1)CC2 (stereo not drawn),11.8%
2,O=C(Nc1cnccn1)[C@H]1C[C@H]2OCC[C@H]2N(c2ncc(F)cn2)C1,11.9%
3,Cc1ncncc1C(=O)N1C[C@H]2CC[C@@H]1CN(C(=O)c1ccncc1)C2,4.91%
4,Fc1cnc(N2CCO[C@H]3CN(CC4CCC4)C[C@H]32)nc1,-1.14%
5,COCc1nc2cc(NCc3scnc3C)ccc2o1,13.6%
6,O=C(c1ccncc1)N1C[C@@H]2CC[C@H](C1)N(C(=O)C1CCCC1)C2,-0.475%
7,COCc1nc2cc(NCc3sc(C)nc3C)ccc2o1,58.6%
8,Cc1noc(C)c1CN1CC[C@H]2[C@@H]1CCC(=O)N2CC1CCOCC1,3.41%
9,CN(C(=O)c1ccccn1)c1nc2c(s1)CCc1c-2cnn1C,0.965%
10,CN(C)C(=O)[C@@H]1C[C@@H]2CCN(C3CCOCC3)C[C@H]2O1,1.18%
11,CCC1CCC(CNC(=O)c2c[nH]c(=O)c(Cl)c2)CC1 (stereo not drawn),67.6%
12,O=C(c1cscn1)N1CC[C@@H]2[C@@H]1CCN2C1CCOCC1,1.62%
13,COCCn1cc(NC(=O)C(C)CCc2ccccc2F)ccc1=O (stereo not drawn),34.2%
14,CCC(Cn1ccc2[nH]c(=O)c(C#N)cc2c1=O)OC (stereo not drawn),34.1%
15,Cc1cccc(C(=O)N2CC[C@H]3C[C@@H](C)O[C@@H]3C2)n1,1.1%
16,O=C1CC(c2ccccc2F)c2c(n3ccsc3nc2=O)N1 (stereo not drawn),6.5%
17,O=C(N1CCCO1)[C@@]12CCO[C@@H]1CCN(Cc1ccccc1)C2,4.7%
18,CCOCC1CN(Cc2ccc(OC)cc2)Cc2nn(C)cc21 (stereo not drawn),-4.8%
19,CCO[C@@H]1CC[C@H]2[C@H]1OCCN2Cc1ccoc1,2.1%
20,O=C(c1ccc[nH]1)N1C[C@H](OCc2ccccn2)[C@H]2COC[C@H]21,-1.37%
21,CCCn1cc(NC(=O)c2cccnc2O)ccc1=O,10.4%
22,Cc1nccc([C@H]2C[C@@H]3CCN(S(C)(=O)=O)C[C@H]3O2)n1,-0.787%
23,O=c1[nH]c2c(c(=O)n1C1CCCCC1)CCC2NCc1ccccc1 (stereo not drawn),11.2%
24,COCCN1C(=O)CO[C@H]2CN(Cc3ccccc3Cl)C[C@@H]21,3.69%
25,CC1(C)CC(N2Cc3nc(N)ncc3C2=O)CC(C)(C)N1,1.77%
26,Cn1cccc1C(=O)N1C[C@H](OCC2CCOCC2)[C@H]2COC[C@H]21,3.49%
